# Test results taken from PubChem BioAssay (Tox21).
# Values joined by “and” are separate entries in the source; they are usually repeats but may differ in a detail not shown here. Identical values can stand only once. Results filed as inconclusive are left out. Some compounds were tested as several samples or in several runs, with calls that do not always agree. Active and inactive are the calls of the source. Calls come from the whole dose curve; as a rule, active = well fitted cell-killing curve with a large enough effect in the repeat runs; inconclusive = weak or mixed curves; inactive = flat fitted curve, though single readings scatter. Starred links: 1 amine or outer side, 2 acyl side, 3 side chain; linkers in the order of their positions; H or OH if unused. Positions of bridges follow the written chain, without caps; N, C: chain ends. Non-standard residues stand in square brackets, D forms with d. Residues, ends and D or L forms follow the SMILES beside them. Chains are numbered I, II in the order given. Actinocin(9to1) = Cc1c2oc3c(C)ccc(C(=O)[*:1])c3nc-2c(C(=O)[*:2])c(N)c1=O; NMeV = CN[C@H](C(=O)O)C(C)C; Sar = CNCC(=O)O
# Experiment: qHTS assay to identify small molecule antagonists of the estrogen related receptor (ERR) signaling pathway from Tox21 library - cell viability counter screen (AID 1224834); note: nearly all actives have a fitted effect of over 30% in size
# Conditions: ERR reporter cells viability, CellTiter-Fluor, 17.5 h; series mostly up to 92.4 µM; viability change, negative = cytotoxic: at the top concentration
# Text: National Center for Advancing Translational Sciences [NCATS]
# NIH Chemical Genomics Center [NCGC]
# U.S. Environmental Protection Agency [EPA]
# National Institutes of Environmental Health Sciences [NIEHS]
# National Toxicology Program [NTP]
# U.S. Food and Drug Administration [FDA]
# Estrogen related receptors (ERRs), the first orphan nuclear receptors discovered, play an important role in the control of cellular energy metabolism. ERRs are required for high-energy production in response to the environmental challenges. ERR-alpha was also identified as an adverse marker for breast cancer progression; ERR-alpha-positive tumors have a poor prognosis. To screen and to identify environmental compounds that perturb the ERR signaling pathways could provide valuable information for potential therapeutic or preventive measures in the treatment of metabolic disease. To differentiate true ERR antagonists or agonist from cytotoxic substances, the assay is multiplexed with cell viability assay.
# Tox21 Assay Protocol Summary:
# The ERR cells were dispensed at 2,000 cells/5 ul/well in 1536-well white plates using a Multidrop dispenser. After the assay plates were incubated at a 37 C/5% CO2 incubator for 6 hours, 23 nL of compounds dissolved in DMSO, positive and negative controls or DMSO only was transferred to the assay plate by a pin tool. The plates were incubated at 37 C for 17.5 hours. 1 ul/well of CellTiter-Fluor reagent was added into the assay plates using a Flying Reagent Dispenser. After 30-minute incubation at 37 C/5% CO2, the fluorescence intensity in the plates was measured using a ViewLux plate reader.
# % is set by controls: 0 for no effect and ±100 for the full control effect; potency is the fitted concentration of half-maximal effect.
SMILES,"viability change, negative = cytotoxic",Potency
O=Cc1ccc(Cl)cc1,1.48% (inactive),
NC(Cc1ccc(Cl)cc1)C(=O)O (stereo not given),-4.51% [at 0.349 µM] (inactive),
Nc1nc(=S)c2[nH]cnc2[nH]1,,11.9 µM (active) and 4.33 µM (active)
Cc1ccc(S(=O)(=O)Oc2ccc(N=Nc3ccc(-c4ccc(N=Nc5c(O)ccc6cc(S(=O)(=O)O)cc(S(=O)(=O)O)c56)c(C)c4)cc3C)cc2)cc1,,19.4 µM (active) and 17.8 µM (active)
CC1COC(=O)O1 (stereo not given),,inactive
O=C1NCC2(CCN(CCc3ccccc3)CC2)O1,-7.37% [at 42.5 µM] (inactive),
Cc1cc(C2(c3cc(C)c(O)cc3C)OS(=O)(=O)c3ccccc32)c(C)cc1O,,21.7 µM (active) and 24.3 µM (active)
O=C1Nc2ccccc2C1(c1ccc(O)cc1)c1ccc(O)cc1,,43.3 µM (active)
CC(=O)Nc1ccc(C(=O)CCl)cc1,-8.7% (inactive),
CCOc1ccc2c(c1)C(C)=CC(C)(C)N2,,inactive
CCC(C)(C)C(=O)O[C@H]1C[C@@H](C)C=C2C=C[C@H](C)[C@H](CC[C@@H]3C[C@@H](O)CC(=O)O3)[C@H]21,-8.86% (inactive),
Cc1occc(=O)c1OC(=O)C(C)C,3.5% (inactive),
COC(c1ccccc1)(c1ccccc1)[C@H](Oc1nc(C)cc(C)n1)C(=O)O,-0.638% [at 42.5 µM] (inactive),
C/C=C/c1ccc(OCC)c(O)c1,,inactive
CCCCN(CCO)CCCC,-1.26% (inactive),
NC(=Nc1ccccc1)Nc1ccccc1,1.31% [at 42.5 µM] (inactive),
c1cc(C(c2ccc(OCC3CO3)cc2)C(c2ccc(OCC3CO3)cc2)c2ccc(OCC3CO3)cc2)ccc1OCC1CO1 (stereo not given),-0.757% (inactive),
CCN(CC)C(=S)SSC(=S)N(CC)CC,,243 nM (active) and 88.4 nM (active) and 335 nM (active)
CC(=O)C1=C(C)[C@@H]2C[C@@]3(C1)[C@H](C)CC[C@H]3C2(C)C,,inactive
CC(C)CCOC(=O)c1ccc(N(C)C)cc1,-0.978% [at 42.5 µM] (inactive),

SMILES,"viability change, negative = cytotoxic",Potency
CC(=O)OCCOCCOCCOC(C)=O,,inactive
CCC[C@H](N[C@@H](C)C(=O)N1[C@H](C(=O)O)C[C@@H]2CCCC[C@@H]21)C(=O)OCC,,inactive
NC12CC3CC(CC(C3)C1)C2,-1.1% [at 42.5 µM] (inactive),
Cc1cc(Cc2cc(C)cc(C(C)(C)C)c2O)c(O)c(C(C)(C)C)c1,,48.8 µM (active) and 43.3 µM (active)
CN1C(=O)c2ccc([N+](=O)[O-])cc2C1=O,4.85% (inactive),
CCc1cc(C(C)(C)C)c(O)c(C(C)(C)C)c1,,inactive
Oc1c(Cl)cc(Cl)c(Cl)c1Cc1c(O)c(Cl)cc(Cl)c1Cl,,13.6 µM (active) and 13.7 µM (active) and 8.41 µM (active)
C=CC(=O)OCCCCCCOC(=O)C=C,,54.5 µM (active)
COc1cc(C(=S)N2CCOCC2)ccc1O,8.21% [at 42.5 µM] (inactive),
Nc1ccc(O)cc1,,31.8 µM (active) and inactive
Nc1cc(Cl)c(-c2cc(Cl)c(N)cc2Cl)cc1Cl,,48.5 µM (active) and 30.6 µM (active)
OCCOCCN1CCN(C(c2ccccc2)c2ccc(Cl)cc2)CC1 (stereo not given),,30.2 µM (active)
N[C@@H]1CONC1=O,3.29% [at 42.5 µM] (inactive),
"Cc1c2oc3c(C)ccc(C(=O)N[C@@H]4C(=O)N[C@H](C(C)C)C(=O)N5CCC[C@H]5C(=O)N(C)CC(=O)N(C)[C@@H](C(C)C)C(=O)O[C@@H]4C)c3nc-2c(C(=O)N[C@@H]2C(=O)N[C@H](C(C)C)C(=O)N3CCC[C@H]3C(=O)N(C)CC(=O)N(C)[C@@H](C(C)C)C(=O)O[C@@H]2C)c(N)c1=O (I: T[dV]P[Sar][NMeV] / II: T[dV]P[Sar][NMeV]; ester I:1-I:C, II:1-II:C; linker I:N-II:N via Actinocin(9to1))",,7.48 µM (active) and 188 nM (active)
CC[C@]1(O)C[C@@H]2CN(CCc3c([nH]c4ccccc34)[C@@](C(=O)OC)(c3cc4c(cc3OC)N(C)[C@H]3[C@@](O)(C(=O)OC)[C@H](OC(C)=O)[C@]5(CC)C=CCN6CC[C@]43[C@@H]65)C2)C1,,0.841 µM (active)
CC(C)CCCCCCc1ccc(O)cc1,,7.83 µM (active) and 48.6 µM (active)
CC(C)(C)NCC(O)COc1ccccc1OCC1CCCO1 (stereo not given),5.56% [at 42.5 µM] (inactive),
CCN(CC)c1ccc2c(C)cc(=O)oc2c1,,inactive
CC(C(O)c1ccc(O)cc1)N1CCC(Cc2ccccc2)CC1 (stereo not given),-5.94% [at 42.5 µM] (inactive),
Oc1c(Cl)cc(Cl)cc1Sc1cc(Cl)cc(Cl)c1O,,21.7 µM (active) and 24.3 µM (active)
